# The full ranking holds about 2,300 sequences; the median of “median log2 fold change of GCK-ALFA target abundance (FLAG IP / Myc IP barcode read proportion)” is about 0.095, and the lowest 2% start at about -0.47. Only a selection was taken, and the lowest values are over-represented in it overall.
# B1: LC3A_3_1773 (protein)
# chain: MEELLARFEEKLRAAGFSEEVIKEALAAIKTFLEKGREEVAETFLELMLEAKDLSEEKLLVMARMAKELAEESKVSEEELIKELKRLFESIAGIEELDEE
# B2: LC3A_3_1887 (protein)
# chain: MDEKIEETLKRLKEAGASEETLEAFKRVVEKLKARGWDEALNTLIEKVDELLDAPDEVRLAFLQDVLALLDTPGVSEEELIAGINELATLAKNEAEIIEL
# B3: LC3A_28_691 (protein)
# chain: SAIDETIARIRAQAEAALAAGEEALLEVTVPATATQEDIDRLIATIREAVERLAGVGKVYIVVDVESGVAQENITRLADALDELEAEYPNVTVVIALDED
# B4: LC3A_28_654 (protein)
# chain: EEVEKELKEALKEAEEAKKKKEPAVITIKVSGKVNEEELKKILETLEKIAELLKDIKGSAIIIDLDKDVKEEFKNKLIDKAEELEKKYPNVTVIIALEER
# B5: LC3A_3_1762 (protein)
# chain: MEAFIEAAAKELKEAGASEELIEKASRALRLLLERGLEETAKEFVKVLLELLKKSEELALDLAEDVLTLLETSTLSPEELAKAVRSEMNAALSEAEIEEL
# B6: LC3A_28_950 (protein)
# chain: MSIEENIEKALKEAKEAKEKNEPVVITLVLEDDPSEEAVEALIEAMEEIAELLKDIKGTTIIVDVSSKVKQEHIDAIADKGEEIEKKYPNINVIIALDED
# B7: LC3A_102_127 (protein)
# chain: EVEKLKKELLEKVKKEVEKLLEKDKSLSEEEKKKILELAEKLAEAKLENAEIEIQHGFVDIYLEDKAIELQEELEKIDKELAKKINEIIEKGVEEFRKKL
# B8: LC3A_free_46_2348 (protein)
# chain: YKAEILIDLLAKDKETLEKAVKEIVEEAKKIAEKYNLELEIKVKIEKLEDGSYYAEIEITLKGETEEDLQKAVNELINKIEEIAKKYGVAAIISYEIIKE
# B9: LC3A_28_708 (protein)
# chain: NPLEESIKKALEEAKAAAKAGESTVITIKVPGSATEEDIEKLIKALEEIAEITKDLPSTSIIIDVDGGVKQEHIDKIADAAEEIEKKYPNVTVIIALDET
# B10: LC3A_147_403 (protein)
# chain: YIVEADIDIITKNAKEEVLAAFEEIVEELKEKGYEVELEVEVEKLDEDTWYINVKIKVETETKEEAEEVADYIEDKIDEIEEKLKDKILASLISIEIIEE
# B11: LC3A_free_46_2366 (protein)
# chain: VKAEIDIDFLVETKEKAEELAKELEEEIKKIAEKYGVKVKIEVKIIKNPDGTYSLEIEIELEAENKETLQKAVNEIIDSIDKIAEKFNVSYIISVEIIDE
# B12: LC3A_28_934 (protein)
# chain: MTVEERIKKALEEAEKAAKAGEPVVITIKVTSKDTQEEIDKLIKTIKEIAEILKNVKGAAIIVDVDAGVPQERIDKIADTLEEIEKKYPNINAILALDED
# B13: LC3A_3_1491 (protein)
# chain: MEELLERMREVLEARGASEEQIEEVLEAVEELLELGYEETVEELIELFEANPDLDPEQIVTAVLITLEVAEEEDLSEEELVERARRIFEDVAEIEALDEE
# B14: LC3A_3_1490 (protein)
# chain: REELLERMRAVLEARGASPEQIAEVLEAAERLLELGYEETVETLIELFEANPDLDPLDIVTAVLITLEVAEEEDLSEEELVERAREIFENVREIEALDEN
# B15: LC3A_28_1022 (protein)
# chain: SALDEELEALRAEVEAALARGEDVLLEVTIKPTDSLEEVRRKMERVKEIALEASKRGKVDVLIDVEKGVSQEKIDIVMDAAEELEEEDPSVNVIIALEEE
# B16: LC3A_141_383 (protein)
# chain: MKKEFEMEATKETADEVFKFMEEVEKETLEMIKESGGKPVKMKVKITATNEKTGEVVEKEEEYIVTEENADLVADGIEIEVLSLLDRVGGKVKVKVTLES
# B17: LC3A_28_1063 (protein)
# chain: SKVEAEIKKALAEAKEAVAAGEEALVTITIDDSDSDEDVEKKLKTMEEIAELTKTLPRTTILVDIDSSRKEEISKKVSEVGDKLEKKYPNVTVIIALSEE
# B18: LC3A_147_431 (protein)
# chain: YITTVDIDVLTKDAEEEVIKAAKEIEEELKAKGYEVELEIEVEELENGEKYIHIKITVKTETEEEAKEAADYIVDKFEELEEKLKDKILGSIISVEIEEA
# B19: LC3A_147_511 (protein)
# chain: YEVEVDVDIITKDAEEEVIEEFKEIAEELKKKGYEVELEIEVEELENGITYIHVKITVKTETEEEAKEVANYILDKIDEIEEKLKDKILGSMISVEIIKK
# Target: MAP1LC3A, Q9H492
# Assay: median log2 fold change of GCK-ALFA target abundance (FLAG IP / Myc IP barcode read proportion) (log2 ratio); each designed protein is fused to an ALFA-tag nanobody in HEK293 cells to bring the named protein to FLAG-tagged glucokinase (GCK); Myc marks an untargeted standard; higher = target protein stabilised (more abundant)
# Settings: target protein: 3xFLAG-MCP-GCK-ALFA reporter; HEK293 landing pad (RPLP)
# In short: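 Binders fused to an ALFA nanobody were recombined as a library into HEK293 landing-pad cells, which were induced with 2 μg mL^−1 doxycycline and then transfected to express a FLAG-tagged target and a Myc-tagged standard. After 48 h, circular RNA barcodes recovered by anti-FLAG and anti-Myc immunoprecipitation of lysates were reverse transcribed, amplified and sequenced. Each binder's target abundance is the median log2 ratio of FLAG to Myc barcode read proportions, from barcodes present at ≥10^−7 in both replicates, binders carrying ≥3 barcodes per replicate, a 10^−6 pseudocount and pooled replicates.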
row,Binder,median log2 fold change
1,B1,0.23
2,B2,0.21
3,B3,-0.0472
4,B4,0.153
5,B5,0.226
6,B6,0.204
7,B7,-0.519
8,B8,-0.204
9,B9,0.0817
10,B10,-0.0503
11,B11,0.102
12,B12,0.252
13,B13,-0.577
14,B14,-0.342
15,B15,0.00506
16,B16,0.328
17,B17,0.0338
18,B18,0.117
19,B19,-0.745

# Source: the supplement of paper PMC12632987
